Sm TGR inh: S. mansoni TGR enzyme inhibition; Q962Y6; purified TGR, DTNB reduction, TNB absorbance 405 nm; Potency, µM (top dose mostly 114 µM), for the others: at the top dose activity change, negative = inhibition, most hits filed as inhibitors; actives 3% (n = 360,000); AID 485364; also: nearly all actives have a fitted effect of over 60% in size
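TGR 20 nM + NADPH 100 uM (dispensed conc.), cpd preinc 15 min RT; start with NADPH (500 uM addition) then DTNB (15 mM addition). Kinetic TNB absorbance, 405 nm filter. Four-parameter Hill fit across titration.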
RE007 growth inh: less growth of the S. pombe RE007 Vpr strain. S. pombe RE007 Vpr strain, BacTiter-Glo ATP luminescence, 24 h. Potency, µM (top dose mostly 92.2 µM), for the others: at the highest dose activity change, negative = less growth, hits mostly inhibitors. actives 0.21% (n = 360,000). AID 651644; active = well fitted falling curve with a large enough effect; inconclusive = small, poorly fitted or top-dose-only effect; inactive = no such curve, though single readings can be large or run the other way; also: nearly all actives have a fitted effect of over 50% in size
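Fission yeast strain RE007, carrying one chromosomally integrated HIV-1 vpr copy, was seeded at OD 0.01 in PMG+AL medium with 23 nL pinned compound. After 24 h at 30 °C and 99% humidity, viability was read by BacTiter-Glo luminescence.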
LASV entry inh: Lassa virus entry inhibition. Potency, µM (top dose mostly 37.9 µM), without a hit: at the highest dose activity change, negative = inhibition, hits mostly inhibitors. Lassa virus pseudotype entry inhibition, cell reporter. actives 1.2% (n = 300,000); calls by dose curve; tested in HEK293 cells; also: nearly all actives have a fitted effect of over 50% in size
HCV inh: inhibitors of hepatitis C virus infection | Huh7.5.1 HCVcc-Cre infection, luciferase reporter, 44 h | Potency, µM (titrated, usually from 41.8 µM), without a hit: at the highest dose activity change, negative = inhibition, usual class: inhibitors | actives 3.4% (n = 340,000)
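Infectious HCV cell culture screen: compound-treated cells (1,000/well, pre-plated 4 h) are infected with HCVcc-Cre at roughly 0.5 moi and grown 44 h. Infection is quantified by luciferase signal after 15 min substrate incubation at room temperature.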
FMDV antiviral: foot and mouth disease virus antiviral activity | FMDV antiviral cell-based qHTS | Potency, µM (doses to about 57.9 µM), for the others: at the highest dose activity change, negative = inhibition, actives largely listed as inhibitors | actives 1.2% (n = 410,000) | AID 1159524; calls by dose curve; tested in HEK293T cells; also: read-out not given here; nearly all actives have a fitted effect of over 45% in size
Marburg entry inh: Marburg virus entry inhibition; Marburg virus pseudotyped entry inhibition, cell reporter; Potency, µM (titrated, usually from 37.8 µM), for inactives: top-dose activity change, negative = inhibition, usual class: inhibitors; actives 1.8% (n = 300,000); AID 540276; calls by dose curve; tested in HEK293 cells
Active calls of the source: *; ! = not confirmed by another sample; [ ] = another dose, or the depositor's remark. The list is not random: actives were taken first. Their share in the collection is about 7.2%. Unless noted, calls follow the shape of the dose curve; as a rule, active = well fitted curve in the direction sought with a large enough effect; inconclusive = small, poorly fitted or top-dose-only effect, or another doubt; inactive = no such curve, though single readings can be large; an effect the other way counts as inactive or inconclusive. % is scaled to controls: 0 for no effect and ±100 for the full control effect; potency is read from the fitted curve at half-maximal effect.

Oc1cccc(C(Nc2ccccn2)c2ccc3cccnc3c2O)c1Cl (stereo unspecified) was read as Sm TGR inh 3.16µM*, LASV entry inh inconclusive, FMDV antiviral -24.4% and Marburg entry inh inconclusive.
For CCOC(=O)c1ccc(N2C(=O)C=CC2=O)cc1 the results were Sm TGR inh 0.501µM*, RE007 growth inh 5.62µM*, LASV entry inh -10.5%, HCV inh inconclusive, FMDV antiviral 0.0% and Marburg entry inh inconclusive.
For Nc1nc(-c2cccc(Br)c2)cs1 the results were Sm TGR inh 1.6%, RE007 growth inh 14.1µM*, LASV entry inh 8.4%, HCV inh inconclusive, FMDV antiviral 41.1% and Marburg entry inh -0.7%.
Screening Fc1ccccc1NC(=S)NNc1ncc(C(F)(F)F)cc1Cl returned Sm TGR inh -11.6%, RE007 growth inh 17.5%, LASV entry inh inconclusive, HCV inh inconclusive, FMDV antiviral inconclusive and Marburg entry inh 7.94µM*.
For Cc1ccc(S(=O)(=O)CC(=O)Nc2ccccn2)cc1 the results were Sm TGR inh -0.3%, RE007 growth inh -2.7%, LASV entry inh 0.5%[46.1 µM], HCV inh 4.8%, FMDV antiviral -1.7% and Marburg entry inh -20.3%[46.1 µM].
`C=CCOc1ccc(C2NC(=S)NC3=C2CCc2ccccc23)cc1` (stereo unspecified) gave Sm TGR inh 56.2µM*, RE007 growth inh -4.1%, LASV entry inh -27.9%[46.1 µM], HCV inh -13.3%, FMDV antiviral -15.6% and Marburg entry inh inconclusive.
For C1COC(NC(C2CC2)C2CC2)=N1 the results were Sm TGR inh inconclusive, RE007 growth inh -17.0%, LASV entry inh -3.3%, HCV inh 10.9%[8.37 µM], FMDV antiviral -14.0% and Marburg entry inh 11.2µM*!.
For COc1cc(-n2nc(C)c3c2OC(N)=C(C#N)C3c2ccccc2)c(Cl)c(Br)c1O (stereo unspecified) the results were Sm TGR inh -32.6%, RE007 growth inh -23.6%, LASV entry inh -0.4%, HCV inh inconclusive, FMDV antiviral 22.4µM* and Marburg entry inh -54.4%.
For CCOC(=O)C1CCCN(C(=O)c2cc(-c3ccco3)nc3ccccc23)C1 (stereo unspecified) the results were RE007 growth inh 9.7%, LASV entry inh 2.0%, HCV inh -5.1%, FMDV antiviral -6.2% and Marburg entry inh -4.3%.
For Cc1ccc(S(=O)(=O)NCC(c2ccc(N(C)C)cc2)N2CCc3ccccc32)cc1 (stereo unspecified) the results were Sm TGR inh -3.7%, LASV entry inh -3.4%[46.1 µM] and FMDV antiviral -0.9%.
`O=C1C=CC2(C=C1)O[C@H](Cc1ccccc1)[C@@H](Cc1ccccc1)O2` gave RE007 growth inh inconclusive, LASV entry inh 7.08µM*, HCV inh 2.51µM*, FMDV antiviral 3.98µM* and Marburg entry inh 2.82µM*.
For COc1ccc(NC(=O)c2ccc3oc(=O)c(S(=O)(=O)c4ccc(F)cc4)cc3c2)cc1OC the results were Sm TGR inh 4.7%, LASV entry inh -3.5%[46.1 µM], FMDV antiviral inconclusive and Marburg entry inh -14.2%[46.1 µM].
`O=C(Nc1ccccc1SCC1CSc2nc3ccccc3c(=O)n21)c1ccccc1` (stereo unspecified) gave Sm TGR inh -20.0%, RE007 growth inh 0.6%, LASV entry inh inconclusive, HCV inh 0.9%, FMDV antiviral -8.5% and Marburg entry inh inconclusive.
O=C(c1ccc2c(c1)OCO2)n1nnc2ccccc21 was read as Sm TGR inh 10µM*.
COc1cc(NC(=O)c2cc([N+](=O)[O-])ccc2NC(=O)CN2CCN(c3ccccn3)CC2)cc(OC)c1 was read as Sm TGR inh 2.4%, RE007 growth inh -20.8%, LASV entry inh inconclusive, HCV inh inconclusive, FMDV antiviral -25.2% and Marburg entry inh 8.91µM*.
`O=S(=O)(Cc1ccco1)Cc1nc(-c2ccc(Cl)cc2)cs1` gave Sm TGR inh -32.4%, RE007 growth inh -14.3%, LASV entry inh -11.1%, HCV inh inconclusive, FMDV antiviral -10.4% and Marburg entry inh 0.6%[46.1 µM].
O=C(NCCc1nnc2n1CCN(Cc1ccsc1)CC2)c1ccc(F)cc1 was read as FMDV antiviral -7.7%.
Screening O=C(Nc1ccc2nc(SCC(=O)N3CCCc4ccccc43)sc2c1)c1cccc(Cl)c1 returned Sm TGR inh -3.6%, LASV entry inh -10.8%[46.1 µM], FMDV antiviral -20.4% and Marburg entry inh inconclusive.
COc1ccccc1OCC(=O)NCCS(=O)(=O)N1CCN(c2ccccc2OC)CC1 was read as Sm TGR inh 1.9%, LASV entry inh -3.2%[46.1 µM] and FMDV antiviral -11.6%.
For CC(C)Oc1ccc(C(=O)CCN2CCOCC2)cc1 the results were RE007 growth inh inconclusive, HCV inh 2.6% and FMDV antiviral -14.8%.
For Oc1ccc(C23CC4CC(CC(C4)C2)C3)cc1O the results were Sm TGR inh 1.78µM*, RE007 growth inh inconclusive, HCV inh inconclusive and FMDV antiviral -21.0%.
Screening Cc1ccc(-c2cn3nc(C)c(C)nc3n2)cc1 returned Sm TGR inh inconclusive, RE007 growth inh -10.9%, LASV entry inh inconclusive, HCV inh -1.7%, FMDV antiviral -78.6% and Marburg entry inh 0.282µM*.
Cc1ccc(/C=N/Nc2nnc(Cl)c3ccccc23)cc1 was read as Sm TGR inh -3.8%, RE007 growth inh -20.1%, LASV entry inh inconclusive, HCV inh -18.9%, FMDV antiviral inconclusive and Marburg entry inh 10µM*.
Screening COCCn1c(=O)c(-c2ccc(Cl)cc2)nc2cnc(Nc3ccccc3)nc21 returned FMDV antiviral -16.6%.
COc1ccc2c(c1)CCC1=C2NC(=S)NC1c1ccc(N(C)C)cc1 (stereo unspecified) was read as Sm TGR inh -10.0%, RE007 growth inh 20.5%, LASV entry inh inconclusive, HCV inh 11.2µM*, FMDV antiviral inconclusive and Marburg entry inh inconclusive.
Screening COc1ccc([C@]23Cc4cc(C#N)ccc4[C@H](O2)C2=C(CC4(CCCCC4)OC2=O)O3)cc1 returned Marburg entry inh 1.2%[14.2 µM].
COC(=O)c1c(C)oc(C)c1S(=O)(=O)N(Cc1ccccc1)C(C)C was read as Sm TGR inh 31.6µM*, RE007 growth inh 0.8%, LASV entry inh 2.0%, HCV inh -13.1%, FMDV antiviral inconclusive and Marburg entry inh -3.5%.
`CCN(CC)S(=O)(=O)c1cc(NC(=O)C(=O)c2c(-c3ccccc3)cc3ccccn23)ccc1C` gave Sm TGR inh -14.0%, RE007 growth inh -14.4%, LASV entry inh inconclusive, HCV inh 12.6µM*, FMDV antiviral -25.0% and Marburg entry inh inconclusive.
For COc1cc(Cl)c(NC(=O)c2cc(CN3CCCC3)on2)c(OC)c1 the results were Sm TGR inh -2.6%, LASV entry inh 14.1%[46.1 µM], FMDV antiviral -20.3% and Marburg entry inh 21.2%[46.1 µM].

Bioassay records from PubChem BioAssay.
